Calls of active or inactive are those of the source.

Our source for the composite z-score and z-score values is PubChem BioAssay.

For experiment [1], the system named is Plasmodium falciparum Sir2 (PF13_0152, Sir2A). As to the kind of experiment: pfSir2 binders on small-molecule microarrays, primary screen, biochemical, small-molecule microarray, 635 nm fluorescence (AID 1098).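 Further: score merges spot fluorescence intensity with its signal-to-noise ratio.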 Conditions: small-molecule microarray binding, fluorescence 635 nm; higher = more signal.
Experiment [2] is described as follows: small-molecule microarray binders of probe aDKK1, primary screen, biochemical, biotinylated probe, 635/667 nm fluorescence (AID 1099).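 Further: score merges 667nm spot fluorescence with signal to noise across triplicate slides; reference of the scale not given here.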 As to conditions: higher = more signal.
A short description of experiment [3]: small-molecule microarray binders of probe aCHRDL2, primary screen, biochemical, biotinylated probe, 635/667 nm fluorescence (AID 1100). Conditions: higher = more signal.
Experiment [4] in a line: splicing luciferase reporter signal modulators, primary screen, spliceosome inhibition project, cell-based, HEK293, splice +/- reporter (AID 1101).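 Further: HEK293 cells carrying a splicing-competent luciferase reporter gene; test concentration not given here.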 As to conditions: luminescence, 24 h, higher = more signal, called active from +8 up or from −8 down. In general terms: In a reporter assay the amount or activity of a reporter protein is the signal.
Experiment [5] has as its target Fibroblast growth factor 10 (Homo sapiens) (UniProt O15520). As to the kind of experiment: FGF10 binders on small-molecule microarrays, primary screen, biochemical, small-molecule microarray, 635 nm fluorescence (AID 1102). Conditions: FGF10 binding, fluorescence 635 nm, higher = more signal.
In experiment [6] the test system is glycogen synthase kinase-3 (GSK3A per assay name; protocol says GSK3B). In words: GSK3 binders on small-molecule microarrays, primary screen, biochemical, small-molecule microarray, 635 nm fluorescence, GSK3A (AID 1103). Further: the record names both GSK3A and GSK3B. Conditions: small-molecule microarray binding, fluorescence 635 nm; higher = more signal.
Experiment [7] deals with Epidermal growth factor receptor (Homo sapiens) (UniProt P00533). In words: EGFR binders on small-molecule microarrays, primary screen, biochemical, small-molecule microarray, 635 nm fluorescence (AID 1104).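 Further: score merges 667 nm emission intensity with spot signal to noise over triplicate slides.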 As to conditions: EGFR binding, higher = more signal.
In experiment [8] the target is Follistatin-related protein 3 (Homo sapiens) (UniProt O95633). As to the kind of experiment: FSTL3 binders on small-molecule microarrays, primary screen, biochemical, small-molecule microarray, 635 nm fluorescence (AID 1105).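 Further: score merges emission near 667 nm and signal to noise per printed spot across three slides.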 Conditions: FSTL3 binding, higher = more signal.
The target in experiment [9] is Dickkopf-related protein 1 (Homo sapiens) (UniProt O94907). As to the kind of experiment: DKK1 binders on small-molecule microarrays, primary screen, biochemical, small-molecule microarray, 635 nm fluorescence scan (AID 1106).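 Further: score merges emission near 667 nm with signal to noise over three replicate slides.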 As to conditions: DKK1 binding, higher = more signal.
The subject of experiment [10] is Inhibin beta A chain (activin A). As to the kind of experiment: INHBA (activin A) binders on microarrays, primary screen, biochemical, small-molecule microarray, 635 nm fluorescence scan (AID 1107).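 Further: mouse activin A protein probed at 4.33 µg/mL on printed slides; score merges bound-protein fluorescence near 667 nm with spot signal-to-noise.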 As to conditions: small-molecule microarray binding, higher = more signal.

Chain of Epidermal growth factor receptor (Homo sapiens) (P00533 whole entry, looked up): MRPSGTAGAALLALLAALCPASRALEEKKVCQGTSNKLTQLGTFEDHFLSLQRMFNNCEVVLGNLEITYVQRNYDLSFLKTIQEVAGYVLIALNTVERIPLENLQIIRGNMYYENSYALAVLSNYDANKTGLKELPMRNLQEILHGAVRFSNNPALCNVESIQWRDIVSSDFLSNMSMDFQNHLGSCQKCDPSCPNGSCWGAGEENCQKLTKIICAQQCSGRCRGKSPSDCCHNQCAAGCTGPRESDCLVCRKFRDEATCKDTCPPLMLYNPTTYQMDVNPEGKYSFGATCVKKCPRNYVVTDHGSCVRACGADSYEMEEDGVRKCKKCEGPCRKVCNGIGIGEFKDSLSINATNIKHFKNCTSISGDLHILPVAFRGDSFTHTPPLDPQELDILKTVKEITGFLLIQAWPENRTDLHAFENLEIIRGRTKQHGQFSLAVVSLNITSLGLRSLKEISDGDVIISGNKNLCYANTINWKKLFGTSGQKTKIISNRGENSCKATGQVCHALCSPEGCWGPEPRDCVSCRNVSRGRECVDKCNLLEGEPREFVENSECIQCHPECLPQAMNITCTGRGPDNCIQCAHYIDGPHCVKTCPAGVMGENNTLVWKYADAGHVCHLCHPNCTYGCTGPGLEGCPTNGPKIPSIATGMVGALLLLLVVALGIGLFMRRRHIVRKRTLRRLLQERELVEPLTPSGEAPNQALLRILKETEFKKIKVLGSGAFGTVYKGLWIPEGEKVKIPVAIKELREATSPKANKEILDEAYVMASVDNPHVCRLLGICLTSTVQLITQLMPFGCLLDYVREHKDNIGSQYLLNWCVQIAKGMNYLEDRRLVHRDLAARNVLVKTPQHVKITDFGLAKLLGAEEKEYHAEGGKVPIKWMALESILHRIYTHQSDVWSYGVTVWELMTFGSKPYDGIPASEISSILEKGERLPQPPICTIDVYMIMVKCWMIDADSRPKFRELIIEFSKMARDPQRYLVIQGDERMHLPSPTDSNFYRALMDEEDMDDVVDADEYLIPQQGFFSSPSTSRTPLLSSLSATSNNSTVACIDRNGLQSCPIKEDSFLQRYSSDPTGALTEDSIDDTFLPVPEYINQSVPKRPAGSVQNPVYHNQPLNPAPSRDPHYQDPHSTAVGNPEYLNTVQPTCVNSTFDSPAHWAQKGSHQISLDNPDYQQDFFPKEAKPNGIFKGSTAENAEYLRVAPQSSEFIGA
Chain of Dickkopf-related protein 1 (Homo sapiens) (O94907 whole entry, looked up): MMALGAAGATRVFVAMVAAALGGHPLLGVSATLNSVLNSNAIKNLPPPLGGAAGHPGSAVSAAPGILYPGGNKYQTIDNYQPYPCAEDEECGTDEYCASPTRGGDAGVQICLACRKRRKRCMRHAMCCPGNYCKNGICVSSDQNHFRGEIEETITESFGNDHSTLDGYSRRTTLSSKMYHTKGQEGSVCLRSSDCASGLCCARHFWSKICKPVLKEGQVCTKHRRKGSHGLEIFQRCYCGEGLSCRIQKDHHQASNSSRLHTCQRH
Chain of Fibroblast growth factor 10 (Homo sapiens) (O15520 whole entry, looked up): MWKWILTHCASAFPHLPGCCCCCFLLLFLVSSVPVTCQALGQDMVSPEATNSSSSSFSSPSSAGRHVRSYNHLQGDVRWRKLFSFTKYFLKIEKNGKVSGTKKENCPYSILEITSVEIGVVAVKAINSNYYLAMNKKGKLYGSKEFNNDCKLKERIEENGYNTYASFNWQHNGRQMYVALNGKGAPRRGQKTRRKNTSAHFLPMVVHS
Chain of Follistatin-related protein 3 (Homo sapiens) (O95633 whole entry, looked up): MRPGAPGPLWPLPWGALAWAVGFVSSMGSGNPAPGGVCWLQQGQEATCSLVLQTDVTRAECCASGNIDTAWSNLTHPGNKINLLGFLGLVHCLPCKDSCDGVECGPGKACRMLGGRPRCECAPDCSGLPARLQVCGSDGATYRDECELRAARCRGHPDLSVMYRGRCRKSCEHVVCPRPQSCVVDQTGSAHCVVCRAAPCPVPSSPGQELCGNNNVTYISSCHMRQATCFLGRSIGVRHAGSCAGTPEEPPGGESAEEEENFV

Turning to `COc1ccc([C@H]2C[C@H]3C(Br)=C[C@@]2(CO)C(=O)[C@]32CO2)cc1`, the composite z-score in experiment [1] was -0.194; in experiment [2], -0.118; in experiment [3], 0.565; in experiment [5], -0.0884; in experiment [6], -0.516; in experiment [7], 0.197. For the same compound, the composite z-score is -0.387 in experiment [8], -0.198 in experiment [9] and 1.32 in experiment [10]. Also, the z-score in [4] is -0.206 (inactive).

With `Cc1ccc(S(=O)(=O)N2C[C@@H](C(=O)O)[C@H](Sc3ccccc3)C[C@H]2c2ccccc2)cc1`, the composite z-score in experiment [1] was found to be 1.47; in experiment [2] it was 0.707; in experiment [3], 0.999; in [5], 1.15; in experiment [6], 0.586; in [7], 0.14. Moreover, the composite z-score in [8] is 1.29; in experiment [9], -0.503; in experiment [10] it was 0.49. Moreover, the z-score in [4] was 1.64 (inactive).

As for `C=CC[C@]1(C(=O)NCc2ccccc2)N=C(c2ccc(OCCCO)cc2)O[C@H]1c1ccccc1CN=[N+]=[N-]`, the composite z-score in [1] was 1.51; in [2], 0.709; in experiment [3], 0.899; in experiment [5], 1.19; in experiment [6], 1.24; in [7] it was 0.171. Also, the composite z-score in experiment [8] was 1.39; in [9], 0.607; in experiment [10] it was 0.835. In addition, the z-score in [4] was -0.169 (inactive).

On to `O[C@@H](Cc1ccccc1)[C@@H](/C=C/C1CC1)NCc1cccc(Cl)c1`, for which the composite z-score was 1.2 in experiment [1]; 0.081 in [2]; 1.31 in experiment [3]; -1.46 in experiment [5]; -0.638 in [6]; -1.14 in experiment [7]. The results for the composite z-score in [8], in [9] and in [10] were -0.78, -1.61 and 0.157, respectively. Besides, the z-score in [4] was -0.944 (inactive).

Turning to `O=C(CS)NCCCCCNC(=O)[C@@H]1C[C@@H]2C(=O)NCC(=O)N2[C@@H]1c1ccc(O)cc1`, the composite z-score in experiment [1] is 0.793; in [2], -0.179; in experiment [3], 0.347; in experiment [5], 0.528; in [6], 0.692; in [7] it was 0.17. The composite z-score in experiment [8] is 0.157; in experiment [9] it was -0.109; in [10], 0.606. Moreover, in experiment [4], the z-score is 0.0774 (inactive).

Consider `CN1C(=O)C2C=CC(C(O)c3ccccc3)N(N3CCCCC3)C2C1=O` (stereo not given), for which the composite z-score in experiment [1] is 1.75; in experiment [2], 0.159; in experiment [3], 0.846; in experiment [5], 1.26; in [6] it was 0.83; in experiment [7] it was -0.0247. Moreover, the composite z-score in [8] is 0.494; in experiment [9] it was 0.0514; in experiment [10], 0.932. Besides, in [4], the z-score was 0.651 (inactive).

`COCCOC(=O)N1C(=O)[C@@]2(c3ccccc31)[C@H](c1ccc(OCCO)cc1)N1[C@H](c3ccccc3)[C@H](c3ccccc3)OC(=O)[C@H]1[C@@H]2C(=O)N1CCc2cc(OC)c(OC)cc2C1`: the composite z-score in experiment [1] came to 1.53; in experiment [2], 0.305; in [3] it was 0.232; in [5], 1.29; in [6] it was 1.3; in experiment [7], 0.738. Besides, the figures for the composite z-score in [8], in [9] and in experiment [10] were 1.42, 0.476 and 0.355, respectively. Further, the z-score in experiment [4] is -1.02 (inactive).

Consider `O=C1C2C=CC(C(O)c3ccc4c(c3)OCO4)N(Nc3ccc([N+](=O)[O-])cc3)C2C(=O)N1c1ccccc1` (stereo not given), for which the composite z-score in experiment [1] is 1.73; in experiment [2], -0.0669; in experiment [3] it was -0.162; in experiment [5] it was 0.67; in experiment [6] it was 0.675; in [7], 0.342. In addition, the figures for the composite z-score in experiment [8], in experiment [9] and in experiment [10] were 0.381, 0.207 and 0.278, respectively. In addition, in [4], the z-score was -0.0322 (inactive).

Take `O=C1OCCC=C[C@H]2OC34C=CCN(c5ccc(Cl)cc5)C(=O)[C@H]3N(CCCO)C(=O)[C@@H]4C12` (stereo not given in full): the composite z-score in [1] was -0.41; in [2], -0.227; in [3] it was 0.0093; in [5], 0.0364; in [6], -1.4; in experiment [7], -0.522. The values for the composite z-score in experiment [8], in experiment [9] and in [10] were -0.181, -0.455 and 1.52, respectively. Also, in [4], the z-score was -1.29 (inactive).

In the case of `CO[C@H]1O[C@H](CO)[C@@H](OC(=O)Nc2cccc(F)c2)[C@H](OC(=O)Nc2ccccc2)[C@H]1OC(=O)Nc1ccccc1`, the composite z-score in experiment [1] is 1.46; in [2] it was -0.0312; in [3], 0.55; in experiment [5] it was 1.52; in experiment [6], 1.35; in [7] it was 0.162. In addition, the composite z-score was 1.49 in experiment [8], 0.18 in [9] and 0.417 in [10]. In [4], the z-score is -0.0505 (inactive).

Regarding `C=CCNC(=O)[C@@H]1[C@H]2C(=O)O[C@H](c3ccccc3)[C@H](c3ccccc3)N2[C@H](c2ccc(OCCO)cc2)[C@@]12C(=O)N(C(=O)OCCOC)c1ccc(C#CCC(C(=O)OC)C(=O)OC)cc12`, the composite z-score amounted to 1.32 in experiment [1]; 0.951 in experiment [2]; 0.328 in [3]; 1.07 in experiment [5]; 1.28 in experiment [6]; 0.719 in experiment [7]. Besides, the composite z-score in [8] was 1.1; in [9], 1.29; in experiment [10], -0.0578. For the same compound, the z-score in experiment [4] is 1.01 (inactive).

On to `O=C1O[C@@H](c2ccccc2)[C@@H](c2ccccc2)N2[C@@H](c3ccccc3OCCO)[C@]3(C(=O)Nc4ccccc43)[C@@H](C(=O)O)[C@H]12`, for which the composite z-score in experiment [1] was 1.61; in experiment [2] it was -0.124; in experiment [3], 0.148; in experiment [5] it was 0.798; in experiment [6] it was -0.269; in experiment [7], -0.447. The composite z-score in [8] was 0.0073; in experiment [9], -0.499; in experiment [10], -0.143. In addition, the z-score in experiment [4] was -1.71 (inactive).

As for `COCCOC(=O)N1C(=O)[C@@]2(c3ccccc31)[C@H](C(=O)N1CCc3cc(OC)c(OC)cc3C1)[C@H]1C(=O)O[C@H](c3ccccc3)[C@H](c3ccccc3)N1[C@@H]2c1ccc(O)cc1`, the composite z-score in [1] was found to be 1.38; in experiment [2], 0.0664; in [3], 0.299; in experiment [5], 0.375; in experiment [6], 0.691; in experiment [7] it was 0.431. Moreover, the figures for the composite z-score in experiment [8], in experiment [9] and in experiment [10] were 0.671, 0.503 and 0.407, respectively. Also, in [4], the z-score was 0.251 (inactive).

Regarding `COC(=O)[C@@]1(Cc2ccc(F)cc2)[C@H]2c3cc(C(=O)N(C)C)n(Cc4cc(C)n(C)n4)c3C[C@H]2CN1C(=O)c1ccccc1`, the composite z-score was 1.16 in experiment [1]; 1.2 in experiment [2]; 1.19 in [3]; 1.17 in experiment [5]; 0.716 in experiment [6]; -0.0733 in [7]. The composite z-score came out at 0.386 in [8], 0.0455 in [9] and 0.609 in [10]. The z-score in [4] was -1.99 (inactive).

As for `COc1ccc([Si](C)(C)[C@@H]2[C@@H](CCn3cc([C@H](O)c4ccccc4)nn3)O[C@]3(C(=O)N(Cc4cccc(N5CCC5=O)c4)c4ccccc43)[C@H]2C)cc1`, the composite z-score in experiment [1] was 0.647; in experiment [2], -0.386; in [3] it was -0.0143; in [5], 0.483; in [6], -0.502; in experiment [7], 0.0403. The figures for the composite z-score in experiment [8], in [9] and in experiment [10] were -0.304, 0.589 and 0.521, respectively. Further, in experiment [4], the z-score is 1.41 (inactive).
